# PubChem BioAssay (NCI)
# About 79,000 compounds went through this panel and 15% of them were active in at least one assay; those are over-represented in the sample as a whole. Values without a mark were called inactive. The source made the active and inactive calls. No stated cut-off is given here; in the data, active means growth inhibition above about 70%; inactive means the rest.
# Experiments:
# [1] = NCI Yeast Anticancer Drug Screen. Data for the rad50 strain (AID 155);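 further: 0% = growth of vehicle-only cultures of the same strain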; conditions: S. cerevisiae rad50 strain growth inhibition, stronger effect = higher value
# Outline: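 Growth of the mutant yeast was measured after compound exposure and referenced to vehicle-treated cultures.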
# [2] = NCI Yeast Anticancer Drug Screen. Data for the mec2-1 strain (AID 157); conditions: S. cerevisiae mec2-1 strain, stronger effect = higher value
# Outline: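 Growth inhibition is read against vehicle-treated controls after compound exposure of the mec2-1 yeast strain, which is defective in DNA damage repair or cell cycle control.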
# [3] = NCI Yeast Anticancer Drug Screen. Data for the sgs1 mgt1 strain (AID 161);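 further: 0% = growth of cultures given vehicle only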; conditions: S. cerevisiae sgs1 mgt1 strain, stronger effect = higher value
# Outline: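 Yeast cells carrying a defined DNA-repair defect were exposed to test compounds. Growth inhibition was measured relative to vehicle-treated controls.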
# [4] = NCI Yeast Anticancer Drug Screen. Data for the cln2 rad14 strain (AID 165);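 further: 0% = growth equal to vehicle treated cultures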; conditions: S. cerevisiae cln2 rad14 strain, stronger effect = higher value
# Outline: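 Growth inhibition, relative to vehicle-treated controls, is the read-out. The test organism is a yeast strain with defined genetic alterations, cln2 rad14.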
# [5] = NCI Yeast Anticancer Drug Screen. Data for the bub3 strain (AID 167); conditions: S. cerevisiae bub3 mutant strain, stronger effect = higher value
# Outline: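 Whole-cell yeast assay. The mutant strain was incubated with compounds, and growth inhibition was determined by comparison with vehicle-treated cells.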
# [6] = NCI Yeast Anticancer Drug Screen. Data for the mlh1 rad18 strain (AID 175); conditions: S. cerevisiae mlh1 rad18 strain growth inhibition, stronger effect = higher value
# Outline: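 Cells of a genetically altered yeast strain, deficient in DNA damage repair, were treated with compound. Their growth was then compared with that of vehicle-treated cultures to give inhibition.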
# [7] = at 5.0 µM (retest, dose inferred, filed as 0.5)
# [8] = at 50.0 µM (retest, dose inferred, filed as 5.0)
SMILES,"growth inhibition [1, 7]","growth inhibition [1, 8]",growth inhibition ([1]; at 50.0 µM),"growth inhibition [2, 7]","growth inhibition [2, 8]",growth inhibition ([2]; at 50.0 µM),"growth inhibition [3, 7]","growth inhibition [3, 8]",growth inhibition ([3]; at 50.0 µM),"growth inhibition [4, 7]","growth inhibition [4, 8]",growth inhibition ([4]; at 50.0 µM),"growth inhibition [5, 7]","growth inhibition [5, 8]",growth inhibition ([5]; at 50.0 µM),"growth inhibition [6, 7]","growth inhibition [6, 8]",growth inhibition ([6]; at 50.0 µM)
c1ccc(COc2cccc3[nH]ccc23)cc1,-3%,29%,74.4% (active),-3%,10%,90.2% (active),-6%,5%,86.6% (active),-7%,6%,88.8% (active),3%,35%,83.8% (active),-5%,25%,95.5% (active)
C1=CN2C(c3ccccc3)=NN(c3ccccc3)[C@@H]2c2ccccc21,-4%,70% (active),60.6%,-6%,53%,42%,-3%,50%,56.3%,0%,22%,27.8%,1%,79% (active),59.5%,2%,72% (active),54.8%
OC(Cc1ccc2ccccc2c1)CN1CCC(c2ccccc2)CC1 (configuration not stated),56%,84% (active),89.3% (active),37%,80% (active),83.5% (active),24%,76% (active),91.2% (active),70% (active),88% (active),90.1% (active),67%,96% (active),91.6% (active),81% (active),94% (active),90.5% (active)
O=C(/C=C(/c1ccccc1)P(=O)(c1ccccc1)c1ccccc1)c1ccccc1,-2%,97% (active),97.9% (active),-15%,97% (active),98.6% (active),-5%,97% (active),98.8% (active),-4%,71% (active),97.8% (active),-5%,86% (active),97.8% (active),15%,99% (active),98.6% (active)
O=C(N/N=C/c1ccccc1O)C1Cc2ccccc2C1C(Cl)Cl (configuration not stated),51%,97% (active),88% (active),36%,98% (active),91.3% (active),47%,99% (active),93% (active),31%,95% (active),89.5% (active),45%,82% (active),90.7% (active),59%,98% (active),90.8% (active)
CCOC(=O)Cc1csc(/C=C/c2ccc(OC)c(OC)c2)n1,-15%,8%,17.2%,-1%,20%,11.8%,-13%,14%,6.9%,3%,37%,-37.2%,7%,8%,-12.7%,1%,18%,21.4%
CCN(CC)CCNc1ccc(C)c2sc3c(OC)cccc3c(=O)c12,1%,22%,74.6% (active),-1%,4%,9.75%,-3%,22%,25.6%,-2%,8%,-2.4%,-1%,11%,23.4%,-5%,36%,11.8%
c1cc[c]([Sn]([CH]2c3ccccc3-c3ccccc32)([CH]2c3ccccc3-c3ccccc32)[CH]2c3ccccc3-c3ccccc32)cc1,4%,0%,95.2% (active),5%,2%,98% (active),-1%,-4%,95.5% (active),3%,6%,95% (active),2%,-3%,97.3% (active),4%,11%,96.3% (active)
OC1CN(C2CCCCC2)CC1C1(O)CCN(C2CCCCC2)C1 (configuration not stated),0%,6%,20.1%,1%,5%,-2.75%,0%,11%,12.8%,4%,10%,65.7%,1%,15%,-5.85%,3%,10%,20.2%
C/C(=N/NC(=S)N1CCCC1)c1cccc(/C(C)=N\NC(=S)N2CCCC2)n1,11%,12%,15.2%,13%,28%,-14.9%,-17%,-4%,-6.45%,1%,-4%,-3.15%,-3%,5%,-8.05%,17%,18%,1.65%
CN(C)c1ccc(C(c2cc3c(cc2O)OCO3)N2CCCC2)cc1 (configuration not stated),7%,99% (active),99.2% (active),15%,99% (active),99.4% (active),-3%,99% (active),99.2% (active),-3%,99% (active),99.1% (active),0%,99% (active),99.4% (active),-7%,99% (active),99.2% (active)
CCCCCCCCCCCCCCCCCC[n+]1cccc(C(=O)c2ccccc2)c1,58%,99% (active),99.3% (active),92% (active),100% (active),99.5% (active),97% (active),99% (active),99.5% (active),56%,98% (active),97.3% (active),68%,99% (active),98.7% (active),98% (active),99% (active),99.5% (active)
CC(=O)Oc1ccc(/C=C/c2ccncc2)cc1,-164%,-78%,67.8%,-47%,-33%,44%,-65%,7%,60%,-58%,-32%,50.1%,-58%,6%,84.7% (active),-157%,-69%,48.2%
CC1c2cc(c3c(c2O)CN([C@@H](C)C2CCCCC2)CO3)C(C)c2cc(c3c(c2O)CN([C@@H](C)C2CCCCC2)CO3)C(C)c2cc(c3c(c2O)CN([C@@H](C)C2CCCCC2)CO3)C(C)c2cc1c1c(c2O)CN([C@@H](C)C2CCCCC2)CO1 (some centres not stated),-3%,-5%,36.6%,-1%,-28%,2.9%,-3%,-10%,42.9%,-2%,-44%,30.8%,-1%,-13%,69.2%,-6%,-16%,47.3%
CC(CCC(=O)O)(Nc1ccc([N+](=O)[O-])cc1[N+](=O)[O-])C(=O)O (configuration not stated),51%,99% (active),99.2% (active),41%,100% (active),99.6% (active),52%,99% (active),99.1% (active),18%,100% (active),91.9% (active),34%,100% (active),98.8% (active),57%,100% (active),98.8% (active)
NC(CSSCC(N)C(=O)Nc1ccc2ccccc2c1)C(=O)Nc1ccc2ccccc2c1 (configuration not stated),42%,98% (active),88.6% (active),42%,100% (active),91.7% (active),54%,100% (active),91.7% (active),21%,99% (active),90.3% (active),37%,99% (active),89.5% (active),68%,99% (active),88% (active)
COc1cc2c(c(O)c1OC)-c1c(cc(OC)c(OC)c1OC)CC(C)C(C)C2 (configuration not stated),-23%,27%,66.9%,-23%,11%,46.7%,-15%,63%,74.7% (active),-10%,61%,51.5%,9%,53%,60%,6%,59%,18.7%
O=c1c2cnccc2cc2c3ccccc3ccn12,47%,93% (active),91.8% (active),12%,58%,41.5%,9%,64%,6.75%,3%,42%,74.8% (active),5%,37%,2.45%,26%,87% (active),64%
COc1ccc(/C=C/C(=N/NC(=O)c2ccccc2)C(C)CN(C)C)cc1 (configuration not stated),-3%,4%,6.15%,1%,4%,16.3%,3%,2%,6.9%,1%,-2%,49.2%,-5%,-7%,-8.2%,-1%,-64%,7.45%
